Screens deposited in PubChem by National Center for Advancing Translational Sciences (NCATS).
Only some compounds are listed: those with a hit (about 3.6% of all), similar ones and a draw of the others.
D1 potentiator: Potentiators of Human D1 Dopamine Receptor: qHTS. HEK293 TREx D1 cells, calcium flux, dopamine EC20 potentiation. potentiation, % at 10 µM. actives 0.036% (n = 360,000). AID 504651, 2011; in the data active means potentiation above about 30%; further: 0% is about no effect
Target sequence (P21728 whole entry, looked up): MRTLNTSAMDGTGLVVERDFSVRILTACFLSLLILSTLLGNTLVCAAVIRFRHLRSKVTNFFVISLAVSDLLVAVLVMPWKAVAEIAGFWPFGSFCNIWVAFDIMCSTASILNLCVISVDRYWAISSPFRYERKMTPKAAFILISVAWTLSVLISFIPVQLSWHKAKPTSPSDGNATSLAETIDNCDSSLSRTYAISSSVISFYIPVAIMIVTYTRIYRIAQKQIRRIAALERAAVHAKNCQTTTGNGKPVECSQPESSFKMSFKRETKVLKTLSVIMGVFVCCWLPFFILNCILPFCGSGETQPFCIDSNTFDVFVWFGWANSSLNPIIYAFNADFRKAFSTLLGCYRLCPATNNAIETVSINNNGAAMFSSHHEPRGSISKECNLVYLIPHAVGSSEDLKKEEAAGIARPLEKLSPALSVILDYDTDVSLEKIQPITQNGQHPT
D1 antagonist: Antagonist of Human D 1 Dopamine Receptor: qHTS; D(1A) dopamine receptor (Homo sapiens), P21728; actives 3.2% (n = 360,000); HEK293 TREx D1 cells, calcium flux, dopamine EC80; stronger effect = lower value; activity change, negative = inhibition, % at 10 µM; in the data active means activity change below about -30%; further: on the % scale 0 is the no-effect control and ±100 the full control effect
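Tetracycline-induced HEK293 T-REx cells with force-coupled D1 receptor were loaded with a no-wash calcium dye. Compound was added after a 10 s baseline and read kinetically for 180 s; EC80 dopamine was then added and calcium flux followed another 180 s.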
D1 agonist: Allosteric Agonists of the Human D1 Dopamine Receptor: qHTS | D(1A) dopamine receptor (Homo sapiens), P21728 | HEK293 T-REx D1 cells, calcium flux, agonist mode | activation, % at 2 µM | AID 504660, 2011 | actives 1% (n = 360,000); further: 0% is about no effect
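Agonism was scored from calcium flux recorded over 180 s (1 read/s) after pintool compound addition, following a 10-cycle baseline. Cells were inducible force-coupled HEK293 TREx D1, plated overnight at 30 C and loaded with no-wash calcium dye.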
TRHR enhancer: qHTS for Small Molecule Agonists and Allosteric Enhancers of Human TRH Receptor: Primary Screen for Enhancers; TRHR cells, fluo-8 calcium fluorescence, EC20 TRH enhancement; AID 493056, 2011; actives 0.66% (n = 360,000); enhancement, % at 2 µM; in the data active means enhancement above about 30%; further: 0% is about no effect
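TRHR-expressing cells loaded with fluo-8 calcium dye were read kinetically (ex 480/em 530) during compound addition, then stimulated with an EC20 of TRH (10 nM final). Enhancement of the Gq-mediated intracellular calcium response was scored.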
TRHR ag: qHTS for Small Molecule Agonists and Allosteric Enhancers of Human TRH Receptor: Primary Screen for Agonists | TRHR cells, calcium flux fluo-8, FDSS agonist mode | activation, % at 2 µM | actives 0.18% (n = 360,000); further: 0% is about no effect
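Read-out: compound-evoked intracellular calcium rise in TRHR cells, fluo-8 dye, kinetic FDSS fluorescence at 1 s/cycle following a 10-cycle baseline. Cells cultured overnight before dye loading (30 min–1.5 h, RT).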
LDHA inh: qHTS assay for inhibitors of human lactate dehydrogenase | purified LDHA, NADH/diaphorase-resazurin fluorescence; stronger effect = lower value | activity change, % (values are at about 110 or 230 µM) | actives 0.15% (n = 480,000) | AID 1347041, 2019; in the data active means activity change below about -30%;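 further: plate controls were DMSO wells for no effect and wells without enzyme for full effect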
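Resorufin fluorescence (ex540/em590), read at 0 and 20 min after diaphorase/resazurin addition, reports the NADH left after a 5 min room-temperature reaction of 2 nM human LDH5 with 0.06 mM NADH and 0.2 mM pyruvate.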
Starred values were filed as active, the others as inactive; · = not tested or not shown. Unless noted, no stated cut-off is given here; in the data, active means activation above about 30%; inactive means the rest.

SMILES	D1 potentiator	D1 antagonist	D1 agonist	TRHR enhancer	TRHR ag	LDHA inh
C#CC(CC)(CC)NC(=S)Nc1ccc(S(N)(=O)=O)cc1	-0.6	-42.7*	2.2	3.5	0.1	0.3
COc1ccc(CCNc2nc3c(c(=O)n(C)c(=O)n3C)n2Cc2ccc(F)cc2)cc1OC	3.5	11.3	-1.1	5.2	-1.5	-6.0
NC(=O)NC(=O)COC(=O)CN1C(=O)C2CCCCC2C1=O (stereo not given)	-1.1	-9.0	0.7	35.6*	0.5	-0.6
O=C(Nc1ccc2c(c1)OCO2)C1CC(=O)N(CCc2ccccc2)C1 (stereo not given)	-6.3	-37.6*	-1.5	2.8	-0.4	-0.4
COC(=O)c1ccccc1NC(=O)N1CCC(N2CCN(Cc3ccc(F)cc3)C(=O)C2=O)CC1	-1.0	-39.1*	-1.2	-0.2	-0.4	-5.2
CNc1oc(-c2cc(S(=O)(=O)N(C)Cc3ccccc3)c(C)o2)nc1C#N	·	·	·	·	·	3.6
Fc1ccc(N2CCN(c3nnnn3-c3ccccc3)CC2)cc1	2.6	-39.9*	0.0	2.2	-0.4	-1.3
CCS(=O)(=O)Nc1cccc(C2=NN(S(C)(=O)=O)C(c3ccccc3C)C2)c1 (stereo not given)	·	·	·	·	·	-1.1
CC(C)C(=O)NNC(=O)c1ccc(F)cc1	·	·	·	·	·	-3.6
COc1cc(C(=O)N2CCCCC2)ccc1OCc1c(C)noc1C	·	·	·	·	·	4.4
CCOCCCNC(=S)NC1CC1	·	·	·	·	·	-0.2
Cc1ccc(NC(=O)CCc2ccc(C)o2)c(C)c1	-0.1	30.0	32.2*	-3.0	-1.1	-1.2
Cc1cc(-c2ccc(Cl)cc2Cl)c(C#N)c(=O)[nH]1	0.5	3.6	31.0*	2.7	-0.9	-1.8
Cc1nn(C(=O)c2ccccc2F)c(C)c1S(=O)(=O)N1CCCCCC1	-0.1	-1.0	-0.6	-12.9	0.0	0.5
Cc1cccc(OCCN(C)C(=O)COc2ccc3c(C)cc(=O)oc3c2)c1	·	·	·	·	·	15.2
COc1ccc(C(=O)/C=C/c2cn(CC(O)CN3CCN(C)CC3)c3ccccc23)cc1OC (stereo not given)	-5.0	20.3	7.7	-1.3	12.7	-3.2
Oc1ccc(NCc2ccccc2OCc2ccc(Cl)cc2)cc1	-3.2	-2.6	0.3	47.2*	-0.5	33.0
N=C1/C(=C\c2coc3ccccc3c2=O)C(=O)N=C2SC(c3ccncc3)=NN12	-2.0	-31.4*	255.5*	32.5*	145.8*	2.1
COc1cc(CNCc2ccccn2)ccc1OCc1c(Cl)cccc1Cl	3.2	4.9	40.5*	6.4	0.0	-0.9
Cc1cc2cc(C(c3nnnn3C3CCCC3)N(Cc3cccnc3)Cc3ccco3)c(=O)[nH]c2cc1C (stereo not given)	-0.1	-39.3*	3.4	-8.4	0.0	5.8
O=C(Nc1nc(-c2ccccc2)cs1)c1ccccc1NS(=O)(=O)c1ccc(F)cc1	-6.0	-48.3*	14.8	13.4	4.5	-10.2
O=S(=O)(c1ccc(-c2nc(-c3ccccc3)no2)o1)N1CCOCC1	·	·	·	·	·	-0.3
CCOc1ccccc1Nc1ncnc2c1cnn2-c1ccccc1	-10.2	-12.5	0.0	-4.8	-1.4	-13.6
CCO[C@H]1OC(C(=O)O)=C[C@@H](c2ccc3c(c2)OCO3)[C@@H]1CCCO	62.5*	-13.6	-3.3	2.0	-0.1	-0.5
Cc1nc2c(-c3ccccc3)c(C)nn2c(SCC(N)=O)c1Cc1ccccc1	-3.4	10.4	-0.7	34.3*	0.4	-1.5
SMILES	D1 potentiator	D1 antagonist	D1 agonist	TRHR enhancer	TRHR ag	LDHA inh
CCOC(=O)Cn1cc(/C=C(/C#N)C(=O)NC(C)C)c2ccccc21	-9.3	-33.4*	-0.1	-4.1	-0.9	-5.3
Cc1cc(NS(=O)(=O)c2ccc(Nc3nc(-c4ccc(C)c(C)c4)cs3)cc2)no1	-10.6	-11.5	68.0*	2.0	-0.7	-4.6
O=C(COC(=O)Cc1c(Cl)cccc1Cl)NCCC1=CCCCC1	-1.4	-3.5	34.6*	-4.6	-0.5	-5.3
COC(=O)c1ccc(CNC(=O)CCc2ncc(-c3ccccc3F)o2)cc1	·	·	·	·	·	-3.5
N#Cc1nc(C2CC2)oc1N1CCN(Cc2cccc3ccccc23)CC1	·	·	·	·	·	5.3
O=C1c2ccccc2-c2onc3ccc(NCCCn4ccnc4)c1c23	4.5	-14.4	208.3*	2.2	112.4*	14.8
CNc1c(NC(=O)Nc2ccc(Br)cc2F)c(=O)oc2ccccc12	·	·	·	·	·	-7.8
N#Cc1c(NC(=O)CSc2ccccn2)sc2c1CCCC2	·	·	·	·	·	5.9
Fc1ccc(Nc2c3c(nc4ccccc24)CCC3)cc1	-13.0	-40.9*	13.7	2.2	-0.4	0.3
Cc1cc(NC(=O)COC(=O)c2nn(C(C)C)c(=O)c3ccccc23)no1	·	·	·	·	·	0.1
COc1ccc2nc(N3C(=O)CNC3=S)sc2c1	-9.6	-40.5*	0.2	5.8	0.3	-4.9
CC(Oc1ccc(F)cc1)C(=O)Nc1ccc2nsnc2c1 (stereo not given)	·	·	·	·	·	19.9
NC(=Nc1ccc(Br)cc1)c1ccccc1	-0.3	-38.7*	44.7*	-14.8	19.2	-9.4
Cc1ccc(C(=O)Nc2nc(-c3ccc(F)cc3)cs2)o1	-6.1	-47.6*	2.3	11.2	-0.4	-0.8
C=CCOc1ccccc1C(=O)Nc1cccc(C#N)c1	·	·	·	·	·	1.3
COc1ccccc1NC(=O)CSc1nc2ccccc2c(=O)n1CCn1cc(Cl)cn1	·	·	·	·	·	6.1
Cc1noc(C)c1C(=O)NCCCc1ccccc1	-0.5	-9.3	-1.5	4.4	0.1	-1.7
CN1CC=C2C(C#N)=C(N)C(C#N)(C#N)[C@H](c3cccs3)[C@H]2C1	1.6	7.2	6.0	-3.1	4.2	0.6
COc1cccc(NC(=S)NC(=O)Cc2ccc(Cl)cc2)c1	-5.5	0.2	68.4*	1.8	4.1	0.4
COc1ccc(N(CC(=O)Nc2ccc(C)cn2)S(=O)(=O)c2c(C)noc2C)cc1	-3.8	-80.1*	0.2	7.1	0.5	0.0
